Only a selection was taken, and hits are over-represented in it overall.
Methyltransferases: Primary Screen for Target Class Profiling of Small Molecule Inhibitors of Methyltransferases. 25,000 compounds, 3.9% hits. AID 1745853, 2022. purified enzyme, MTase-Glo SAH luminescence; stronger effect = lower value. calls only at 40 µM; call rule not given here
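Each enzyme was assayed with SAM and its substrate. SAH formation detected by MTase-Glo luminescence; single-point 40 uM screen[…].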
Each line names hits and unclear results; the compound was inactive in the other large screens; ! = not active in a repeat.

CCCN1C(=O)c2c(C(=O)NCCc3ccc(Cl)cc3)ncn2CC1(C)C(=O)NCCC(C)C (stereo not drawn)	none
COc1cc2nc(-c3cc(F)ccc3O)nc(N[C@@H]3CNC[C@H]3C(C)(C)O)c2cc1OC	none
CN(CCCOc1ccc(Cc2ccccc2)cc1)CCC(=O)O	none
CC1(C(=O)NC2CCCCC2)Cn2c(cc3sccc32)C(=O)N1CCCN1CCOCC1 (stereo not drawn)	none
Cn1cc(C(=O)NCCc2cccs2)c(S(=O)(=O)N2CCCCC2)n1	none
Cc1ccc(CCNC(=O)C2CCN(c3cc(C(F)(F)F)ncn3)CC2)cc1	none
O=C(Cn1ccc2cc(S(=O)(=O)N3CCCCC3)ccc21)NCCN1CCOCC1	none
Cn1c(CNc2ccc(C(=N)N)cc2)nc2cc(C(=O)N(CCC(=O)O)c3ccccn3)ccc21	Methyltransferases active
CCN1CCC(n2cc(CNc3cc(Cl)c4ncc(C#N)c(Nc5ccc(F)c(Cl)c5)c4c3)nn2)CC1	Methyltransferases active
O=C(Nc1ccc(F)c(Cl)c1)N1CCn2cccc2C1Cc1ccccc1 (stereo not drawn)	Methyltransferases active
CN(C)c1ccc(/C=C2\C(=O)Nc3ccccc32)cc1	Methyltransferases active
Cc1c(NC(=O)c2ccc(C(C)(C)C)cc2)cccc1-c1cn(C)c(=O)c(Nc2ccc(C(=O)N3CCOCC3)cc2)n1	none
CCOC(=O)c1cc2n(n1)CC(C)(C(=O)NCc1ccccc1)N(CCc1cccs1)C2=O (stereo not drawn)	none
CC(CCc1ccccc1)N1C(=O)c2cc3sccc3n2CC1(C)C(=O)NC1CCCCCC1 (stereo not drawn)	none
O=C(Nc1cccc(F)c1)N1CCn2cccc2C1Cc1ccccc1 (stereo not drawn)	none
COCCCNC(=O)C1(C)Cn2nc(-c3ccccc3)cc2C(=O)N1Cc1cc(OC)ccc1OC (stereo not drawn)	none
COc1cc(/C=C/C(=O)O[C@H]2[C@H](O)[C@@H](CO)O[C@@]2(CO)O[C@H]2O[C@H](CO)[C@@H](O)[C@H](O)[C@H]2O)cc(OC)c1O	none
Cn1c(=O)c2ccc(C(=O)NC3CCCCC3)cc2n2c(SCc3ccccc3)nnc12	none
CCn1c(=O)n(CC)c2cc(S(=O)(=O)Nc3ccccc3)ccc21	none
Cc1cccc(-c2nnn3c2nc(N2CCCC2)c2ccccc23)c1	none
O=C(CCc1nnc2n(CCc3ccccc3)c(=O)c3ccccc3n12)N1CCC(N2CCCCC2)CC1	Methyltransferases active
CCc1cc2c(cc3n2CC(C)(C(=O)NC2CCCCCC2)N(Cc2ccccn2)C3=O)s1 (stereo not drawn)	none
O=C(CCc1nnc2n(Cc3ccc(F)cc3)c(=O)c3ccccc3n12)N1CCC(N2CCCCC2)CC1	Methyltransferases active
CC1OC(OC2C(O)COC(O[C@@H]3[C@@H](O)[C@@H](O)[C@H](OC4C(OC(=O)[C@]56CCC(C)(C)CC5C5=CCC7[C@@]8(C)C[C@H](O)[C@H](OC9OC(CO)C(O)C(O)C9O)[C@@](C)(CO)C8[C@H](O)C[C@@]7(C)[C@]5(C)CC6)OCC(O)C4O)O[C@H]3C)C2O)C(O)C(O)C1O (stereo partly drawn)	none
O=C(c1ccc2c(=O)nc3c(-c4ccccc4F)n[nH]n3c2c1)N1CCN(c2ccc(F)cc2)CC1	none
CNCc1ccc(-c2[nH]c3cc(F)cc4c3c2CCNC4=O)cc1	Methyltransferases active!
COc1ccc(-c2cc3n(n2)CC(C)(C(=O)NCc2ccccc2OC)N(CCc2cccs2)C3=O)cc1 (stereo not drawn)	none
C[C@H]1c2cccc(O)c2C(O)=C2C(=O)[C@]3(O)C(O)=C(C(N)=O)C(=O)[C@@H](N(C)C)[C@@H]3[C@@H](O)[C@@H]21	Methyltransferases active
O=C1Nc2ccccc2/C1=C/c1cc(O)ccc1O	Methyltransferases active
C=C1C(=O)O[C@@H]2/C=C(\C)CC/C=C(\C)CC[C@@H]12	none
CCOc1ccc(NC(=O)N2CCn3cccc3C2C(C)C)cc1 (stereo not drawn)	none
COc1ccc(NC(=O)N2CCc3c2ccc2ccccc32)cc1N1CCN(C)CC1	none
Cc1cc(N)c2ccccc2[n+]1CCCCCCCCCC[n+]1c(C)cc(N)c2ccccc21	Methyltransferases active
C[C@H]1CC[C@@]2(OC1)O[C@H]1CC3[C@@H]4CC[C@@H]5C[C@@H](O[C@@H]6O[C@H](CO)[C@@H](O[C@@H]7O[C@@H](C)[C@H](O)[C@@H](O)[C@H]7O)[C@H](O)[C@H]6O[C@@H]6O[C@H](CO)[C@@H](O)[C@H](O)[C@H]6O)CC[C@]5(C)C4CC[C@]3(C)[C@H]1[C@@H]2C (stereo partly drawn)	none
COc1cc2c(cc1O)CC[C@@H]1[C@@H]2CC[C@]2(C)[C@@H](O)CC[C@@H]12	Methyltransferases active
O=c1[nH]c2ccc(S(=O)(=O)NC3CCN(Cc4ccccc4)CC3)cc2[nH]1	none
CC1(C(=O)NC2CCCCCCC2)Cc2ccccc2C(=O)N1C1CCCC1 (stereo not drawn)	none
O=S(=O)(Nc1cccc(Br)c1)c1ccc2[nH]c3c(c2c1)CCCC3	none
CC(C)CCNC(=O)C1(C)Cn2c(cc3ccccc32)C(=O)N1Cc1cccc(Cl)c1 (stereo not drawn)	none
Cc1cc(C(=O)N2CCc3ncnc(N4CCOCC4)c3CC2)n(C)n1	none
O=C(NCc1ccccc1)c1ccc2c(=O)n(-c3cccc(C(F)(F)F)c3)c(=S)[nH]c2c1	none
COc1cc2c(Nc3ccc(NC(=O)c4ccccc4)cc3)ncnc2cc1OCCCN1CCOCC1	none
CC(C)[C@@](C)(O)[C@@H]1CN(c2nc(-c3[nH]nc4ncccc34)c(F)cc2Cl)CCN1	Methyltransferases active
Cc1ccc(Cn2c(=O)c3ccc(C(=O)NC4CCCC4)cc3n3c(=O)n(C)nc23)cc1	none
Cc1ccc(C(=O)C(C)n2nc3n(C)c(=O)c4ccc(C(=O)NC5CCCC5)cc4n3c2=O)cc1C (stereo not drawn)	none
N[C@@H](Cc1cc(I)c(Oc2cc(I)c(O)c(I)c2)c(I)c1)C(=O)O	Methyltransferases active
CC1(C(=O)NCc2ccccc2)Cn2c(nc3ccccc32)C(=O)N1CCc1ccco1 (stereo not drawn)	none
COc1cccc(N2C(=O)CSc3c(c4ccccc4n3C)C2C(=O)NCc2ccc(F)cc2)c1 (stereo not drawn)	none
COCCCN1C(=O)c2cc3ccc(OC)cc3n2CC1(C)C(=O)NC1CCCCC1 (stereo not drawn)	none
CC(C)c1ccc(NC(=O)Cn2c(=O)oc3cc(S(=O)(=O)NCc4ccccc4)ccc32)cc1	Methyltransferases active
CC(C)Cn1c(=O)c2ccc(C(=O)NC3CCCC3)cc2n2c(=O)n(Cc3ccc(F)cc3Cl)nc12	none
C[C@@H]1O[C@@H](O[C@@H]2CO[C@@H](O[C@H]3CC[C@@]4(C)C(CC[C@]5(C)C4CC=C4[C@@H]6CC(C)(C)CC[C@]6(C(=O)O[C@@H]6O[C@H](CO)[C@@H](O)[C@H](O)[C@H]6O)CC[C@]45C)[C@]3(C)CO)[C@H](O)[C@H]2O[C@@H]2O[C@H](CO)[C@@H](O)[C@H](O)[C@H]2O)[C@H](O)[C@H](O)[C@H]1O (stereo partly drawn)	none
COc1ccc(CCNC(=O)c2cc3n(n2)CC(C)(C(=O)NC2CCCCC2)N(C)C3=O)cc1OC (stereo not drawn)	none
C=C(C)C(=O)OC1C(OC(C)=O)/C(C=O)=C\CC/C(CO)=C/C2OC(=O)C(=C)C21 (stereo not drawn)	none
C=C(C)C(=O)OC1[C@@H]2C(=C)C(=O)O[C@@H]2C[C@@H](C)[C@@H]2C=CC(=O)[C@@]12C (stereo partly drawn)	none
C=C1CC[C@@H](O)[C@]2(C)C[C@H]3OC(=O)C(=C)[C@H]3CC12 (stereo partly drawn)	none
COc1cc(C(CO)C(OC2OC(CO)C(O)C(O)C2O)c2ccc(O)c(OC)c2)ccc1O (stereo not drawn)	none
O=C(NCc1ccc2c(c1)OCO2)c1n[nH]nc1Nc1ccc(Cl)cc1	none
CCS(=O)(=O)N(Cc1cccnc1)c1cccc(-c2ccc(C#N)cc2)c1	none
O=C1CCN(Cc2cccc(F)c2)CCCCCCN1	none
N=C(N)c1ccccc1	none
